Measured values taken from the supplement of paper PMC11732987, “Enantioselective OTUD7B fragment discovery through chemoproteomics screening and high-throughput optimisation” (Communications Chemistry, 2025).

Experiments:
Experiment in all cases: log2 ratio of Biotin-Ahx-Ub-VS probe labelling (fragment/DMSO); higher = less target engagement (more negative = stronger competition), active = hit call of the paper (q ≤ 0.05, log2 ratio ≤ -1)
Conditions in all cases: compound concentration: 200 uM; treatment time: 3 h
[1] = biological target: USP34 (UniProt Q70CQ2)
USP34, sequence (Q70CQ2 whole entry, the tested form may be a part): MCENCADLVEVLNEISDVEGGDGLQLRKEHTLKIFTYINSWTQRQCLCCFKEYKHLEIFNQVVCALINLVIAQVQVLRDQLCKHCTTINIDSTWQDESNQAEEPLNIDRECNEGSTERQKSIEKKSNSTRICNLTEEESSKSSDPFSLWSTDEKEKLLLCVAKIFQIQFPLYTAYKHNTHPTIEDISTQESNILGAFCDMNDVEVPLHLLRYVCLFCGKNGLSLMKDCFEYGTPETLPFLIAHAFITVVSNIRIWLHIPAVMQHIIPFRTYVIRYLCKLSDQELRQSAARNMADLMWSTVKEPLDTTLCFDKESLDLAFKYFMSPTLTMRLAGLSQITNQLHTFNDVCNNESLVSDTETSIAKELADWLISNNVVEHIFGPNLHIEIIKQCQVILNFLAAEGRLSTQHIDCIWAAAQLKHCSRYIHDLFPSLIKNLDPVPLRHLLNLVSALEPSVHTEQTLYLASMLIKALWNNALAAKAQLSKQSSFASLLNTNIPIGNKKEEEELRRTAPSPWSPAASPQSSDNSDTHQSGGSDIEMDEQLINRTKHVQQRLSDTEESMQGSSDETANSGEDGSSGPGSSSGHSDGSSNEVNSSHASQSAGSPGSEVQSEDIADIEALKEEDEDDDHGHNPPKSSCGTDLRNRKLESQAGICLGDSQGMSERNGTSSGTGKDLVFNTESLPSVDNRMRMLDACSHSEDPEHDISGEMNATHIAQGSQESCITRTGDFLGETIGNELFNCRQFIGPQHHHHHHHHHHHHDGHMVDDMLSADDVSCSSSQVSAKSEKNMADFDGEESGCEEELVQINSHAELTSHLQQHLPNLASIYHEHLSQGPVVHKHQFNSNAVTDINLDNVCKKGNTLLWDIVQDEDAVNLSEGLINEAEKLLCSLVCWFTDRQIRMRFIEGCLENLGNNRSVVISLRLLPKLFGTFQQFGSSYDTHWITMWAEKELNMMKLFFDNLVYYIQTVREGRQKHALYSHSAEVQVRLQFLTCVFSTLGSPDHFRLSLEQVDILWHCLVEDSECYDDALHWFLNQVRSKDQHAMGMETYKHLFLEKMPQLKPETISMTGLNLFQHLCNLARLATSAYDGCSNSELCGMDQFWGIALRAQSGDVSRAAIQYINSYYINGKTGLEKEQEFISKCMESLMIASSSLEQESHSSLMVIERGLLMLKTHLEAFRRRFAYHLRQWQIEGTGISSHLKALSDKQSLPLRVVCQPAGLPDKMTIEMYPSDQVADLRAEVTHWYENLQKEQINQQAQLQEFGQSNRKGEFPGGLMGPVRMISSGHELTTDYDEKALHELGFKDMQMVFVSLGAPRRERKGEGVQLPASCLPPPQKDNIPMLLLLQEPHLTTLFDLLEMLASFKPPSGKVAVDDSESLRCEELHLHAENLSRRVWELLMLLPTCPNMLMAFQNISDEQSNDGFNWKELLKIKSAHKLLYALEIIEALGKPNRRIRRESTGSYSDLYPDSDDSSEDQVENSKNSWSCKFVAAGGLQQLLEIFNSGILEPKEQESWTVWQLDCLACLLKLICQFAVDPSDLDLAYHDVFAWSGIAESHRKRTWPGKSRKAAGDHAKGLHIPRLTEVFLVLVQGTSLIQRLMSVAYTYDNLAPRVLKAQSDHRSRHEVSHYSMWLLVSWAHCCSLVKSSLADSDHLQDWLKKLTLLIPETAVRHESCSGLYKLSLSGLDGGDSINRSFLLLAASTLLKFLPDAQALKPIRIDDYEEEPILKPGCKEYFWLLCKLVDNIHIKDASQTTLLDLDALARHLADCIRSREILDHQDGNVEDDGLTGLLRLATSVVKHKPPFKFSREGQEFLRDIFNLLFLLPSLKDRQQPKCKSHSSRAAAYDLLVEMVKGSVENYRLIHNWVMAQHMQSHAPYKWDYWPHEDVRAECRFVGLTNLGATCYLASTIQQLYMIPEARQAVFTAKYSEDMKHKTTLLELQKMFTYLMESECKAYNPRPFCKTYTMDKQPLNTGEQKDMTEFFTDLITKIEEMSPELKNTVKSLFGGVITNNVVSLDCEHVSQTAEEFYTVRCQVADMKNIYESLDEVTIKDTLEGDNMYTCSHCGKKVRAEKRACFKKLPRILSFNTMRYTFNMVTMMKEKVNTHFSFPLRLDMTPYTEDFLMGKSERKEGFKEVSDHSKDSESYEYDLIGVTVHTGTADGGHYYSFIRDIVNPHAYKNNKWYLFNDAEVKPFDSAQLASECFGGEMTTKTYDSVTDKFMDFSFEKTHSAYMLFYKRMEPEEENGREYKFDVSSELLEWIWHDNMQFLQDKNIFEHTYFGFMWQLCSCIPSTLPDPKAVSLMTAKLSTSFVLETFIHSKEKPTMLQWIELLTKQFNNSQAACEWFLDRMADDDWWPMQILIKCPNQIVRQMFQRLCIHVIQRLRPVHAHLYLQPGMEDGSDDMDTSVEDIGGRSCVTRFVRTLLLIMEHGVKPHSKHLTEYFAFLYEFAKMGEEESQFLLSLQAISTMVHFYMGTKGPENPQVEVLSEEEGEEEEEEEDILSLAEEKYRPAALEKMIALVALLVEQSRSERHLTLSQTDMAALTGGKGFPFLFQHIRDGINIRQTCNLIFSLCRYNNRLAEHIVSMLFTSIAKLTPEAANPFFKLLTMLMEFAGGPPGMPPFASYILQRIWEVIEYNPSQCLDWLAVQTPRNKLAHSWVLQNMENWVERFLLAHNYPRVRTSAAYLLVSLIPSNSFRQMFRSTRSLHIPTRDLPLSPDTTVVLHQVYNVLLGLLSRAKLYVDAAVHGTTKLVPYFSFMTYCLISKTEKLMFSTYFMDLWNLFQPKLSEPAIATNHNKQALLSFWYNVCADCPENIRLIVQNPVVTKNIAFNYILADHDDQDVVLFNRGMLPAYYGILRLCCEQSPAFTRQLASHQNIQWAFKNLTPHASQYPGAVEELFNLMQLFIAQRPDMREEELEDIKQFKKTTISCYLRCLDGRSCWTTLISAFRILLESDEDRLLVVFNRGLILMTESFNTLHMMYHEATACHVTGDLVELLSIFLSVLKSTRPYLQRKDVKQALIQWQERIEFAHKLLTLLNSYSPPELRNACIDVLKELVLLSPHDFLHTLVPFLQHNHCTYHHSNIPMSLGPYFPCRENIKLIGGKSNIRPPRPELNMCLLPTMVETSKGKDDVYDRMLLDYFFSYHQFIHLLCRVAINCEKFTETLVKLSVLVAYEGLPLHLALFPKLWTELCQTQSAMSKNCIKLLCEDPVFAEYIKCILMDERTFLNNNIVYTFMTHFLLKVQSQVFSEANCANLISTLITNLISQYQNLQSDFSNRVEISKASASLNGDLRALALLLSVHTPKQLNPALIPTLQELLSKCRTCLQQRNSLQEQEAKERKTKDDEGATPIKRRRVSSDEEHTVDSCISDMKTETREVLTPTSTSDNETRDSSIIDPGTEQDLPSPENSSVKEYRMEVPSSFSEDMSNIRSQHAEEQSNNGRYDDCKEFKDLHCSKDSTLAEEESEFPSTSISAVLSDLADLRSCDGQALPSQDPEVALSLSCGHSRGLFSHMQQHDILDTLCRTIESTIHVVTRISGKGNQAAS
Method in brief: (§1)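 HEK293T lysate in Tris/CHAPS/IGEPAL buffer with protease inhibitors (495 µg per sample) was given fragment at 200 µM or vehicle for 3 h, in triplicate. It then received Biotin-Ahx-Ub-VS at 0.5 µM final for 1 h. Labelled DUBs were NeutrAvidin-enriched, digested with LysC and trypsin, and run by diaPASEF LC-MS/MS. Values are average log2 fragment/vehicle ratios by unpaired t-test on global-median-normalised Spectronaut quantities of proteins with ≥2 unique peptides.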

[2] = biological target: T1, USP36 (UniProt Q9P275)
T1 sequence (whole entry): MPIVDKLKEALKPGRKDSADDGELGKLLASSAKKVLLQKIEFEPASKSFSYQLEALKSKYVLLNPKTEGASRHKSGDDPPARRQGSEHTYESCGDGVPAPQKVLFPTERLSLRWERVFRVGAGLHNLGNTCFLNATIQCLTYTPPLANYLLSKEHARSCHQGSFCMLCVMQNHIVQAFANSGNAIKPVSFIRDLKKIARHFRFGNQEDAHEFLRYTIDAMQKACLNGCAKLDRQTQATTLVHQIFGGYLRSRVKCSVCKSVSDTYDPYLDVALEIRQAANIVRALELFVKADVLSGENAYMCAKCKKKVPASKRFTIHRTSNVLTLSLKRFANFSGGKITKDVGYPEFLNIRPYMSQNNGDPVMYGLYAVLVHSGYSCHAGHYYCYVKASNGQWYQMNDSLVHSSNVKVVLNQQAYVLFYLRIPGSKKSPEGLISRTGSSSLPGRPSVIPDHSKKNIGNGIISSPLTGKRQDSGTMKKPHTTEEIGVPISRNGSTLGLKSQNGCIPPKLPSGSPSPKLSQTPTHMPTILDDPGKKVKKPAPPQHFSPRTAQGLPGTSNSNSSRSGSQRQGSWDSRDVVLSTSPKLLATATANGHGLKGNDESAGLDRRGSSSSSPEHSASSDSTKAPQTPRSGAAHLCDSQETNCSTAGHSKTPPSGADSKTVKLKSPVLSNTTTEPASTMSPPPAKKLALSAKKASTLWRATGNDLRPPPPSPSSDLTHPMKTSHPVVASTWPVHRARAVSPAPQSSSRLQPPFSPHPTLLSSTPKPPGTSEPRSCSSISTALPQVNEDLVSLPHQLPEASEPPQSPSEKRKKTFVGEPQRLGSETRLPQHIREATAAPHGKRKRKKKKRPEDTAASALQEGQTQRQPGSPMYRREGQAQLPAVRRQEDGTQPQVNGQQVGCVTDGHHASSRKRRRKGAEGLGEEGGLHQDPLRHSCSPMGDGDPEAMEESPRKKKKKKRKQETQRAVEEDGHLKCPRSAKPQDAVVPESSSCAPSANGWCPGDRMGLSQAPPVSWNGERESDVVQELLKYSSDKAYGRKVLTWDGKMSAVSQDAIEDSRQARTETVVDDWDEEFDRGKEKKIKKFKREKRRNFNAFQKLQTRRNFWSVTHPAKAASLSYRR
Method in brief: as §1

[3] = biological target: T2, USP38 (UniProt Q8NB14)
T2 sequence (whole entry): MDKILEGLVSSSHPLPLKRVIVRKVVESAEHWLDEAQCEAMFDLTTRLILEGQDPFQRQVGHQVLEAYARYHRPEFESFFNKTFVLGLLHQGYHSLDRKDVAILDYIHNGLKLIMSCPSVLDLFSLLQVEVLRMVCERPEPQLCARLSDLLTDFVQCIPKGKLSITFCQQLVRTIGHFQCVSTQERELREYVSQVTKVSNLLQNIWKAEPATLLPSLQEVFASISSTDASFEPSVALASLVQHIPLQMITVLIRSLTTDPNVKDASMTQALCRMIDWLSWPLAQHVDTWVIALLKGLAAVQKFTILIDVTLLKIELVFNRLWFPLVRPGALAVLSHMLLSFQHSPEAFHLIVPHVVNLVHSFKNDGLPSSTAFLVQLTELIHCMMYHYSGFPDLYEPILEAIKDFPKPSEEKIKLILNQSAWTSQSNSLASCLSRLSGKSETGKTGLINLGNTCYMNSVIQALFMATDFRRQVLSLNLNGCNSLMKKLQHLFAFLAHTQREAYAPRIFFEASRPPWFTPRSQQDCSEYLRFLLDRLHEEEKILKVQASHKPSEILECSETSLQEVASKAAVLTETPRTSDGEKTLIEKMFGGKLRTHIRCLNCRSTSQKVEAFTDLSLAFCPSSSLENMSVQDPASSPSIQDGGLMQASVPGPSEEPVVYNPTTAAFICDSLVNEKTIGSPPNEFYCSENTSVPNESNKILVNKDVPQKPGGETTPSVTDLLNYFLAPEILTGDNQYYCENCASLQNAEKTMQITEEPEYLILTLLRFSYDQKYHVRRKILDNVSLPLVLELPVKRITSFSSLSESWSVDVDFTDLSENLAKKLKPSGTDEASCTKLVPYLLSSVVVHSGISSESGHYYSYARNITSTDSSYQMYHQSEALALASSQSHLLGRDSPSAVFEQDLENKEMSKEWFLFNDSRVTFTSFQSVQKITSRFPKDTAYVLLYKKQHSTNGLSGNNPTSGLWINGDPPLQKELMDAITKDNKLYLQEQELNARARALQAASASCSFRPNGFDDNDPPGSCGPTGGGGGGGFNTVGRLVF
Method in brief: as §1

[4] = biological target: T3, USP39 (UniProt Q53GS9)
T3 sequence (whole entry): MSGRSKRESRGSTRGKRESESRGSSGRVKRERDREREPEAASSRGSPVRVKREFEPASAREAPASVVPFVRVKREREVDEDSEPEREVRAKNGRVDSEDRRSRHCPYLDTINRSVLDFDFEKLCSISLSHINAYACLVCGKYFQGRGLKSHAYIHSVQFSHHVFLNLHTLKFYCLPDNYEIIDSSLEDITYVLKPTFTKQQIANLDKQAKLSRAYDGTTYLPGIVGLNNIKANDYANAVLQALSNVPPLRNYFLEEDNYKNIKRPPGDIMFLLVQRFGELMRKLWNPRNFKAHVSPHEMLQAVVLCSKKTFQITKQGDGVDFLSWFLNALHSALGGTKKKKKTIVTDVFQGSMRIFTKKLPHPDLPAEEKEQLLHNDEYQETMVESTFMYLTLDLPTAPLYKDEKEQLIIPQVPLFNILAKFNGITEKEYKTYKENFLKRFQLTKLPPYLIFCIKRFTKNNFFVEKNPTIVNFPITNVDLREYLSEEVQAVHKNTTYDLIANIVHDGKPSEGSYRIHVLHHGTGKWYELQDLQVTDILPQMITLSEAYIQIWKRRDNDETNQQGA
Method in brief: as §1

[5] = biological target: T4, USP4 (UniProt Q13107)
T4 sequence (whole entry): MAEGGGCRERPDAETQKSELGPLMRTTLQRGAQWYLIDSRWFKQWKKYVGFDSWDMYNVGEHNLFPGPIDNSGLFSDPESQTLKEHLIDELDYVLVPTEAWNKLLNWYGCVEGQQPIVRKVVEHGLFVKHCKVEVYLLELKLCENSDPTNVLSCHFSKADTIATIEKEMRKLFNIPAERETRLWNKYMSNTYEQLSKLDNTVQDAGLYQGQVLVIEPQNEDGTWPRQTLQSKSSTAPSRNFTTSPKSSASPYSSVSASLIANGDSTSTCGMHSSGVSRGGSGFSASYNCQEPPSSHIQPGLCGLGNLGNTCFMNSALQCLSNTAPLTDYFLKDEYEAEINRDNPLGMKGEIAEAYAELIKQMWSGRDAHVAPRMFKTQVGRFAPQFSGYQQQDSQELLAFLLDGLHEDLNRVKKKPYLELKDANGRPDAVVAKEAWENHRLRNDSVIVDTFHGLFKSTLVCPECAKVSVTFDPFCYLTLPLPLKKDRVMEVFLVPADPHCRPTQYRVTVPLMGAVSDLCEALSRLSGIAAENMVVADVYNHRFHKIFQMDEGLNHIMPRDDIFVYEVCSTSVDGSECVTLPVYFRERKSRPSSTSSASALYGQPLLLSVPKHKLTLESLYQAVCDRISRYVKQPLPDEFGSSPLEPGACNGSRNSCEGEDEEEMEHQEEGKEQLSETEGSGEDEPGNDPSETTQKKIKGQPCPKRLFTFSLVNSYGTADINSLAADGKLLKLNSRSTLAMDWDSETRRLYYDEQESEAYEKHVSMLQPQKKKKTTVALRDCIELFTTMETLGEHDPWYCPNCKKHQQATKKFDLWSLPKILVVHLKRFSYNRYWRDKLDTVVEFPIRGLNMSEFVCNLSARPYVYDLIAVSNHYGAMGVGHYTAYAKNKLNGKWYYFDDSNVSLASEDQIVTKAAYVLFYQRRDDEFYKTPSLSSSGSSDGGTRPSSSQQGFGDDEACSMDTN
Method in brief: as §1

Measured: log2 ratio of Biotin-Ahx-Ub-VS probe labelling

O=C(CCl)N[C@H]1CCS(=O)(=O)c2ccccc21
inactive: [1] -0.277 | [2] -0.115 | [3] -0.13 | [4] -0.176 | [5] -0.212
